LASV entry inh – inhibitors of Lassa virus binding or cell entry; Lassa virus pseudotype entry inhibition, cell reporter; Potency, µM (titrated, usually from 37.9 µM), for the others: at the highest dose activity change, negative = inhibition, hits mostly inhibitors; actives 1.2% (n = 300,000); AID 540256; calls by dose curve; tested in HEK293 cells; also: nearly all actives have a fitted effect of over 50% in size
Vaccinia mCherry – vaccinia inhibition (mCherry reporter); Vaccinia virus mCherry reporter infection, fluorescence; actives 0.63% (n = 310,000); Potency, µM (doses to about 36.5 µM), without a hit: at the highest dose activity change, negative = inhibition, most hits filed as inhibitors; AID 720579; calls by dose curve; tested in A549 cells; also: nearly all actives have a fitted effect of over 35% in size
Vaccinia Venus – vaccinia inhibition (Venus reporter) | Vaccinia virus Venus reporter expression, fluorescence | Potency, µM (highest dose often 36.5 µM), without a hit: at the top dose activity change, negative = inhibition, actives largely listed as inhibitors | actives 0.46% (n = 330,000); calls by dose curve; tested in A549 cells; also: nearly all actives have a fitted effect of over 30% in size
HCV inhibitor – inhibitors of hepatitis C virus infection; AID 651820; Huh7.5.1 HCVcc-Cre infection, luciferase reporter, 44 h; Potency, µM (series often up to 41.8 µM), for inactives: at the highest dose activity change, negative = inhibition, most hits filed as inhibitors; actives 3.4% (n = 340,000); active = well fitted inhibition curve with a large enough effect; inconclusive = small, poorly fitted or top-dose-only effect, or another doubt; inactive = no such curve, though single readings can be large or run the other way
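Luciferase read-out (15 sec integration) after a 15 min room-temperature substrate step quantifies HCVcc-Cre infection. Cells, 1,000 per well, had compound added 4 h post-plating, then virus at ~0.5 moi, and were cultured 44 h.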
Marburg entry inh – blocks Marburg virus binding to or entry into cells; Marburg virus pseudotyped entry inhibition, cell reporter; Potency, µM (doses to about 37.8 µM), without a hit: at the top dose activity change, negative = inhibition, actives largely listed as inhibitors; actives 1.8% (n = 300,000); AID 540276; calls by dose curve; tested in HEK293 cells
Numbers without * were called inactive; i = inactive; u = inconclusive; x = no result given; [ ] = dose if it differs, or a comment. Sampled rows, rich in hits. Any-hit rate of the full collection: about 4.6%. % is scaled to controls: 0 for no effect and ±100 for the full control effect; potency is read from the fitted curve at half-maximal effect.

SMILES	LASV entry inh	Vaccinia mCherry	Vaccinia Venus	HCV inhibitor	Marburg entry inh
CCc1ccc(-c2nn(CC(=O)NCc3ccccc3)c3c2cnc2ccc(F)cc23)cc1	-8%[46.1 µM]	-8%	-7%	x	x
CCOC(=O)C(C)=NNC(C)=O	x	x	x	x	-17%[14.2 µM]
COC(=O)c1cc(NC(=O)c2ccc(-c3ccccc3)cc2)ccc1Cl	u	-18%	-10%	10µM*	u
CCOc1ccccc1CN1CCC(CO)(CCOc2ccccc2)CC1	-15%	-15%	-12%	19%	-9%[46.1 µM]
CN(C)c1ccc(N/C=C/C(=O)c2ccccc2)cc1	6.5µM*	x	x	-19%	u
CCOC(=O)c1ccc2nc(NC(=O)c3cccs3)sc2c1	u	u	-27%	-23%	4.5µM*
COc1cc(OC)c(NC(c2nnc(-c3ccccc3)o2)c2ccc(F)cc2Cl)cc1Cl (stereo not drawn)	2%[46.1 µM]	-12%	-4%	x	u
COc1ccc(-n2c3c(cc(C(=O)N4CCCCC4)c2=O)C(=O)CC(C)(C)C3)cc1	u	u	14µM*	8%	10%
CCOC(=O)c1c(C)oc2c1cc(NS(=O)(=O)c1ccc(C(=O)O)cc1)c1ccccc12	-30%	-15%	7%	-5%	-4%[46.1 µM]
CCOC(=O)C1=C(c2ccccc2)NC(SCC(=O)Nc2cccc(C)c2)=C(C#N)C1c1ccco1 (stereo not drawn)	-13%	x	x	u	u
COC(=O)c1ccccc1N(C)S(=O)(=O)c1cc2c3c(c1)CC(=O)N3CCC2	0%[46.1 µM]	-8%	-4%	x	x
CCn1cc(C(=O)Nc2ccc(C(C)C)cc2)c2cc(OC)c(OC)cc2c1=O	-18%[46.1 µM]	-31%	-25%	x	u
CCn1c(SCC(=O)N/N=C/c2ccc(C)o2)nnc1-c1ccc(C(C)(C)C)cc1	u	-19%	-18%	u	-21%
CCc1nnc(NC(=O)CSc2nc3c([nH]c4ccccc43)c(=O)n2-c2ccc(Cl)cc2)s1	7.9µM*	-15%	-17%	x	x
COC(=O)C[C@H]1c2cc(C(F)(F)F)ccc2S(=O)(=O)N1C(C)C	x	i	-5%	x	x
CC(Oc1ccc(F)cc1)C(=O)Nc1ccc2ccccc2c1 (stereo not drawn)	u	x	x	u	12µM*
COc1ccc(OC)c(-c2cc(C(=O)Nc3c(C)nn(Cc4ccc(C)cc4)c3C)no2)c1	4%[46.1 µM]	-31%	-30%	x	-19%[46.1 µM]
Cc1ccc(Cn2c(CNS(=O)(=O)c3cccc([N+](=O)[O-])c3)nc3cccnc32)cc1	5%[46.1 µM]	-13%	-7%	x	x
COc1cc(=O)n2c(c1C(=O)NCc1ccco1)CCN(Cc1cc3ccccc3[nH]1)CC2	x	i	-16%	x	x
CCCCNc1nc(-c2ccccc2)c(C(=O)OCC)cc1C#N	11µM*	x	-29%	u	u
C=CCN1C(=O)S/C(=C/c2ccc(Sc3nc4ccccc4[nH]3)o2)C1=O	20µM*	u	-23%	u	u
O=C(c1cc(-c2ccccc2)on1)N1CCCCCC1	13µM*	7%	-7%	4%	u
COCc1nc(-c2ccc(-c3ccc(OC)cc3)nc2OC)no1	10%	i	-18%	u	u
COc1ccccc1NC(=O)CSc1ccc(-c2ccccn2)nn1	u	14µM*	u	u	u
CN1C2CCC1/C(=C\c1ccccc1F)C(=O)/C2=C/c1ccccc1F	-26%	11µM*	u	-2%	2%
SMILES	LASV entry inh	Vaccinia mCherry	Vaccinia Venus	HCV inhibitor	Marburg entry inh
O=C(c1n[nH]c2c1CCCC2)N1CCOc2ccc(C(O)C3CCCCC3)cc2C1 (stereo not drawn)	x	-3%	-2%	x	x
Cc1ccc(N=C2NC(=O)S/C2=C\c2ccco2)cc1	6%	x	x	u	0%
Cc1ccccc1NC(=O)c1sc2nc3c(c(-c4ccco4)c2c1N)CCC3	-13%	i	-10%	4µM*	0%
O=C(Nc1nccs1)c1ccc(COc2ccc(F)cc2)o1	-1%	x	x	u	3%
Cc1ccc2nc(N3CCN(S(=O)(=O)c4ccc(C)c(Cl)c4)CC3)c(C#N)cc2c1	u	x	x	-25%	4.6µM*
CC(C)[C@H]1COCCS(=O)(=O)N1Cc1ccccc1F	x	u	1µM*	-4%	x
Cc1ccc(C(=O)NCC2CCCN2S(=O)(=O)c2ccc(C)cc2)cc1 (stereo not drawn)	10%	i	-15%	-20%	3%[46.1 µM]
CCCC(c1nnnn1CS(=O)(=O)c1ccc(C)cc1)N1CCN(C2CCCC2)CC1 (stereo not drawn)	22%	3%	-12%	u	u
COc1cc(C(=O)Nc2ccc(S(=O)(=O)N3CCCCC3C)cc2)cc(OC)c1OC (stereo not drawn)	-19%	x	x	13µM*	-15%
Cc1nc2cc(NC(=O)C3CC34CCN(Cc3ccc(O)c(Cl)c3)CC4)ccc2s1 (stereo not drawn)	x	i	-12%	x	x
O=C(Nc1ccccc1C(=O)N1CCCC1)c1ccc(Cl)c([N+](=O)[O-])c1	12%	-12%	5%	8%	-4%[46.1 µM]
CCCOc1ccccc1NC(=O)c1ccc(N)cc1	-9%	x	x	7.1µM*	-4%
CCOC(=O)c1c(-c2ccccc2)oc2ccc(O)c(CN3CCCC3)c12	u	x	x	-24%	23µM*
CCn1c(/C=C/Nc2ccccc2)[n+](CC)c2cc(Cl)c(Cl)cc21	u	-11%	-23%	u	13µM*
Cc1ccc(S(=O)(=O)/C=C/C#N)cc1	2.3µM*	i	-11%	x	u
O=C(NC1CCCC1)C(c1ccccc1)N(Cc1ccc2c(c1)OCO2)C(=O)Cc1cccs1 (stereo not drawn)	u	-26%	u	0%	u
NNC(=O)c1cccc(COc2ccc3c(c2)CCC3)c1	2.1µM*	-20%	-20%	0%	u
COc1ccc(-n2c(CNC(=O)c3ccccc3C(F)(F)F)nnc2SC)cc1	x	-3%	3%	x	x
O=C(c1ccc(Cn2cc([N+](=O)[O-])cn2)o1)N1N=C(C(F)F)CC1(O)C(F)F (stereo not drawn)	-25%[14.3 µM]	-10%	2%	x	1%
CC(C)c1nc2sc3c(SCC(=O)NCc4ccco4)ncnc3c2c2c1CCC2	u	x	14µM*	u	u
CNCCC(Oc1ccccc1C)c1ccccc1 (stereo not drawn)	u	x	x	x	14µM*
CC(C)(CNC(=O)c1cnn(-c2nccc(-c3cc4ccccc4o3)n2)c1C1CC1)N1CCOCC1	x	0%	-1%	x	x
O=C(Cc1ccc(OCc2ccccc2)cc1)NO	x	31%	-6%	x	x
C[C@@H]1CC[C@H]2C(=O)N(Cc3cccc([N+](=O)[O-])c3)C[C@H](O)CN2[C@@H]1c1cccc(Br)c1	7%[14.3 µM]	x	x	x	-10%[14.2 µM]
Cc1ccc(C(=O)NCCSC(C)(C)C)cc1	10µM*	x	-19%	9%	8.9µM*
COc1ccc(-c2cc(-c3cccs3)c(C#N)c(SCC(=O)NCc3ccco3)n2)cc1	u	x	x	u	0.46µM*
O=C(Nc1cccc(S(=O)(=O)NC2=NCCC2)c1)c1cn(-c2ccccc2)nc1-c1ccc(F)cc1	x	x	x	11µM*	x
COc1ccc(-c2nc(C#N)c(N3CCCCCC3)o2)cc1OC	u	-13%	-24%	10µM*	-30%
OC(c1ccc2c(c1)CN(Cc1cccn1-c1ncccn1)CCO2)C1CCCCC1 (stereo not drawn)	x	-15%	-15%	x	x
CCS(=O)(=O)n1nc(-c2ccc(C)cc2)nc1N	2%	-13%	1%	-1%	9%[46.1 µM]

Screens as filed in PubChem.
